Measurements as given in PubChem BioAssay AID720492 (Broad Institute, 2013).
A number with no mark means an inactive call.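 Rule for the calls: active = unnormalized dose curve rising to cross level 40 at or below the top tested dose; inconclusive = flat fit at moderately raised activity, or poor fit; inactive = the rest.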

Assay: miR-27b level by RT-PCR, dose response, miR-122 / miR-27b project, Huh7 cells, cherry-pick, activator set (AID 720492)
Settings: Huh7 miR-27b levels, qRT-PCR, 48 h; series mostly up to 35 µM; miR-27b level change (relative expression (fold, unnormalized)): at the top concentration

| SMILES | miR-27b level change (relative expression (fold, unnormalized)) |
| --- | --- |
| COCC(=O)N(C)C[C@H]1Oc2cc(-c3ccccc3F)ccc2S(=O)(=O)N([C@H](C)CO)C[C@H]1C | 0.891 |
| COCC(=O)N(C)C[C@H]1Oc2cc(-c3ccc(C#N)cc3)ccc2S(=O)(=O)N([C@@H](C)CO)C[C@H]1C | 1.15 |
| C[C@H]1CN([C@@H](C)CO)C(=O)c2cc(-c3ccc(C#N)cc3)cnc2O[C@H]1CN(C)Cc1cncnc1 | 0.64 |
| CN1C(=O)c2cc(NC(=O)c3cccc(F)c3)ccc2OC[C@@H]2O[C@@H](CC(=O)O)CC[C@H]21 | 0.836 [at 30 µM] |
| CO[C@@H]1CN(C)C(=O)c2cc(NC(=O)c3cccc(Oc4ccccc4)c3)ccc2OC[C@H](C)NC[C@@H]1C | 0 |
| C[C@H]1CN([C@@H](C)CO)S(=O)(=O)c2ccc(C#Cc3ccncc3)cc2O[C@H]1CN(C)C(=O)C1CCOCC1 | 0.326 |
| CN1C(=O)c2cc(NC(=O)c3cccc(F)c3)ccc2OC[C@H]2O[C@@H](CC(=O)O)CC[C@@H]21 | 0.548 |
| CN1C(=O)c2cc(NC(=O)c3cccc(F)c3)ccc2OC[C@H]2O[C@@H](CC(=O)O)CC[C@H]21 | 0.814 |
| CO[C@@H]1CN(C)C(=O)c2cc(NS(=O)(=O)c3ccc(Oc4ccccc4)cc3)ccc2OC[C@H](C)NC[C@@H]1C | 1.39 |
| CN1C(=O)c2cc(NC(=O)c3cccc(F)c3)ccc2OC[C@H]2O[C@H](CC(=O)O)CC[C@@H]21 | 1.69 |
| COCC(=O)N(C)C[C@H]1Oc2cc(C#Cc3cccnc3)ccc2S(=O)(=O)N([C@@H](C)CO)C[C@H]1C | 0.748 |
| C/C=C/c1cnc2c(c1)C(=O)N([C@@H](C)CO)C[C@H](C)[C@H](CN(C)S(=O)(=O)c1ccc(OC)cc1)O2 | 1.02 |
| C[C@@H]1CN([C@H](C)CO)S(=O)(=O)c2ccc(/C=C/c3ccccc3)cc2O[C@@H]1CN(C)C(=O)c1cccnc1 | 0.812 |
| CN1C(=O)c2cc(NC(=O)c3cccc(F)c3)ccc2OC[C@H]2O[C@H](CC(=O)O)CC[C@H]21 | 0.981 |
| Cc1cccc(NC(=O)Nc2ccc3c(c2)C(=O)N(C)[C@@H]2CC[C@@H](CC(=O)NCc4ccccc4Cl)O[C@H]2CO3)c1 | 0.77 |
| COc1ccc(-c2cnc3c(c2)C(=O)N([C@@H](C)CO)C[C@H](C)[C@H](CN(C)S(=O)(=O)c2ccc(OC)cc2)O3)cc1 | 0.716 |
| COCC(=O)N(C)C[C@H]1Oc2cc(C#Cc3cccnc3)ccc2S(=O)(=O)N([C@H](C)CO)C[C@H]1C | 0.997 |
| C[C@H]1CN([C@@H](C)CO)S(=O)(=O)c2ccc(C#Cc3ccncc3)cc2O[C@@H]1CN(C)C(=O)C1CCOCC1 | 0.367 |
| C[C@H]1CN([C@@H](C)CO)C(=O)c2cc(-c3ccc(C#N)cc3)cnc2O[C@H]1CN(C)C(=O)c1ccccc1 | 0.502 |
| CN1C(=O)c2cc(NC(=O)c3cccc(F)c3)ccc2OC[C@@H]2O[C@H](CC(=O)O)CC[C@H]21 | 0.888 |
| CN1C(=O)c2cc(NC(=O)c3cccc(F)c3)ccc2OC[C@@H]2O[C@@H](CC(=O)O)CC[C@@H]21 | 1.95 |
